Test results reported in paper PMC5540273 (PLoS ONE, 2017).

Tests used:
Settings in all cases: concentration: 1 μM, replicates: in singlicate; n = 1
MARK4 = system: MARK4
MAST1 = system: MAST1
MEK1 = system: T1, MEK1
T1 construct: gene MAP2K1

MEK2 = system: T2, MEK2
T2 construct: gene MAP2K2

MEK3 = system: T3, MEK3
T3 construct: gene MAP2K3

MEK4 = system: T4, MEK4
T4 construct: gene MAP2K4

MEK5 = system: T5, MEK5
T5 construct: gene MAP2K5

MEK6 = system: T6, MEK6
T6 construct: gene MAP2K6

MELK = system: MELK
MERTK = system: MERTK
MET = system: MET
MINK = system: T7, MINK
T7 construct: gene MINK1

MKK7 = system: MKK7
MKNK1 = system: MKNK1
MKNK2 = system: MKNK2
MLCK = system: T8, MLCK
T8 construct: gene MYLK3

MLK1 = system: T9, MLK1
T9 construct: gene MAP3K9

MLK2 = system: MLK2
MLK3 = system: MLK3
MRCKA = system: MRCKA
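Further: KINOMEscan kinase panel screen.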

Row | Structure (SMILES) | %Inh (MARK4) [%] | %Inh (MAST1) [%] | %Inh (MEK1) [%] | %Inh (MEK2) [%] | %Inh (MEK3) [%] | %Inh (MEK4) [%] | %Inh (MEK5) [%] | %Inh (MEK6) [%] | %Inh (MELK) [%] | %Inh (MERTK) [%] | %Inh (MET) [%] | %Inh (MINK) [%] | %Inh (MKK7) [%] | %Inh (MKNK1) [%] | %Inh (MKNK2) [%] | %Inh (MLCK) [%] | %Inh (MLK1) [%] | %Inh (MLK2) [%] | %Inh (MLK3) [%] | %Inh (MRCKA) [%]
1 | CCC(=O)c1c(-c2ccccc2)c2cc(Cl)ccc2c(=O)n1Cc1cc(S(C)(=O)=O)n(CC(N)=O)n1 | 5 | 0 | 1 | 40 | 0 | 0 | 15 | 0 | 0 | 0 | 0 | 14 | 0 | 0 | 0 | 0 | 0 | 10 | 1 | 0
2 | Nc1n[nH]c2nnc(-c3ccccc3)c(-c3ccccc3)c12 [GW554060] | 0 | 9 | 0 | 0 | 5 | 14 | 30 | 0 | 18 | 0 | 0 | 0 | 7 | 11 | 49 | 0 | 0 | 0 | 8 | 4
3 | CN1C(=O)C(Nc2ccccc2)=C(c2ccccc2)C1=O [SB-300079] | 12 | 100 | 19 | 34 | 25 | 18 | 41 | 0 | 0 | 0 | 0 | 17 | 20 | 0 | 0 | 9 | 0 | 34 | 0 | 6
4 | Cl.NS(=O)(=O)c1cccc(Nc2cc(-c3ccc(F)cc3)n[nH]2)c1 [GW824645] | 6 | 9 | 12 | 45 | 22 | 27 | 70 | 0 | 0 | 0 | 0 | 57 | 19 | 8 | 0 | 29 | 0 | 4 | 0 | 0
5 | COc1cc2ncn(-c3cc(OCc4ccncc4)c(C(N)=O)s3)c2cc1OC [GSK336313] | 0 | 0 | 3 | 4 | 0 | 8 | 88 | 44 | 0 | 0 | 0 | 15 | 19 | 5 | 2 | 0 | 0 | 0 | 19 | 0
6 | Nc1ncnc2c1ncn2-c1cccc2ccccc12 [SKF-97184] | 29 | 53 | 5 | 24 | 38 | 8 | 26 | 22 | 0 | 0 | 0 | 12 | 0 | 0 | 0 | 0 | 0 | 19 | 0 | 0
7 | Nc1nccc2scc(-c3ccc4c(c3)CCN4C(=O)Cc3ccccc3)c12 [GSK2576924] | 0 | 0 | 2 | 7 | 0 | 5 | 93.2 | 6 | 16 | 22 | 0 | 7 | 9 | 3 | 2 | 3 | 0 | 0 | 5 | 11
8 | Nc1ncnc2c1ncn2-c1ccc(Cl)cc1 [AH2635] | 13 | 0 | 0 | 0 | 0 | 12 | 48 | 0 | 0 | 10 | 0 | 0 | 0 | 26 | 24 | 0 | 0 | 18 | 15 | 0
9 | CCCNC(=O)Nc1ccc(Oc2ncnc3ccn(C)c23)cc1 | 9 | 0 | 0 | 0 | 0 | 10 | 61 | 14 | 7 | 13 | 8 | 1 | 0 | 23 | 0 | 0 | 6 | 6 | 0 | 3
10 | COc1cc2ncn(-c3cc(OCc4ccc(S(C)(=O)=O)cc4)c(C(N)=O)s3)c2cc1OC [GW869979] | 0 | 5 | 30 | 25 | 28 | 6 | 81 | 0 | 8 | 0 | 9 | 38 | 6 | 0 | 12 | 0 | 4 | 0 | 0 | 0
